Reference: PubChem BioAssay (NCATS)
A number with no mark means an inactive call. Inconclusive results are not listed. Entries that show only a call come without a potency. Calls of active or inactive are those of the source. Unless noted, calls follow the shape of the dose curve; as a rule, active = well fitted curve in either direction with a large enough effect (not every such curve was filed as active); inconclusive = small, poorly fitted or top-dose-only effect, or another doubt; inactive = flat fitted curve, though single readings scatter.

Tests used:
[1] = AP1 Signaling Pathway (AID 357); conditions: ME-180 AP-1-bla reporter, EGF-induced, beta-lactamase ratio, 5 h; at 7.69 µM (top of the series) unless noted
How it was run: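 In this screen, ME-180 cells in Opti-MEM with 0.5% dialyzed FBS received EC50 EGF and compound titrations for 5 h. AP-1 reporter beta-lactamase was detected via CCF4 ratio, giving AC50 for positive and negative modulators.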

[2] = target: Cytochrome P450 1A2 (Homo sapiens) (UniProt P05177); assay: p450-cyp1a2 (AID 410; calls by dose curve; also: potency is read from the fitted curve at half-maximal effect)
Sequence of Cytochrome P450 1A2 (Homo sapiens) (P05177 whole entry, looked up): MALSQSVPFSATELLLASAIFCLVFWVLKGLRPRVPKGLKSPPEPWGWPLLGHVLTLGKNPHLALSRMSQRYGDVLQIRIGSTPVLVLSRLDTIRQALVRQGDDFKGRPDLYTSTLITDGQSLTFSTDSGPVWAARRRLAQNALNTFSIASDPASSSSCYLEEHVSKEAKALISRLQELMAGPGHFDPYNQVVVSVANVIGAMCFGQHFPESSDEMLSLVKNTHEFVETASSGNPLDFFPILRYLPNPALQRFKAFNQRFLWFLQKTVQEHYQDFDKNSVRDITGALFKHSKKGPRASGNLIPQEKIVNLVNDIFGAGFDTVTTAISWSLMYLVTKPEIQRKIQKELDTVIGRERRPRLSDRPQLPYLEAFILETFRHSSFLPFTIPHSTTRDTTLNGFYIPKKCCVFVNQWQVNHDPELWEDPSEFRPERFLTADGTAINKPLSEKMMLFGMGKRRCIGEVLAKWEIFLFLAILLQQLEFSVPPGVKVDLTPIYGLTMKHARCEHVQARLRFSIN
How it was run: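 Luminescent readout of luciferin formed from Luciferin-ME by human CYP1A2; data normalized against complete inhibition by 57 uM furafylline. Enzyme 20nM, substrate 100uM at Km, 100mM KPO4 buffer, 60 min reaction at room temperature.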

[3] = NFAT Signaling Pathway (AID 444); conditions: Jurkat NFAT-bla M1, carbachol, beta-lactamase ratio, 5 h; at 7.69 µM (top of the series) unless noted;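 also: carbachol stimulus at about its EC50 of 1 µM final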
How it was run: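 Read-out: CCF4 FRET ratio (460 nm/530 nm) after 1 h RT dye loading, used for %activity and AC50 from titration series. Cells: Jurkat NFAT-β-lactamase/M1 line, treated with compound plus 1 uM carbachol for 5 h, 37 °C.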

[4] = target: Glucocorticoid receptor (Homo sapiens) (UniProt P04150); assay: GR-GFP Redistribution (AID 450;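 active = compounds whose dose series gives a full or clear partial fitted curve of increased nuclear translocation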; also: potency is read from the fitted curve at half-maximal effect); conditions: U2OS GR-GFP nuclear translocation, laser cytometry, 2 h
Sequence of Glucocorticoid receptor (Homo sapiens) (P04150 whole entry, looked up, the tested form may be a part): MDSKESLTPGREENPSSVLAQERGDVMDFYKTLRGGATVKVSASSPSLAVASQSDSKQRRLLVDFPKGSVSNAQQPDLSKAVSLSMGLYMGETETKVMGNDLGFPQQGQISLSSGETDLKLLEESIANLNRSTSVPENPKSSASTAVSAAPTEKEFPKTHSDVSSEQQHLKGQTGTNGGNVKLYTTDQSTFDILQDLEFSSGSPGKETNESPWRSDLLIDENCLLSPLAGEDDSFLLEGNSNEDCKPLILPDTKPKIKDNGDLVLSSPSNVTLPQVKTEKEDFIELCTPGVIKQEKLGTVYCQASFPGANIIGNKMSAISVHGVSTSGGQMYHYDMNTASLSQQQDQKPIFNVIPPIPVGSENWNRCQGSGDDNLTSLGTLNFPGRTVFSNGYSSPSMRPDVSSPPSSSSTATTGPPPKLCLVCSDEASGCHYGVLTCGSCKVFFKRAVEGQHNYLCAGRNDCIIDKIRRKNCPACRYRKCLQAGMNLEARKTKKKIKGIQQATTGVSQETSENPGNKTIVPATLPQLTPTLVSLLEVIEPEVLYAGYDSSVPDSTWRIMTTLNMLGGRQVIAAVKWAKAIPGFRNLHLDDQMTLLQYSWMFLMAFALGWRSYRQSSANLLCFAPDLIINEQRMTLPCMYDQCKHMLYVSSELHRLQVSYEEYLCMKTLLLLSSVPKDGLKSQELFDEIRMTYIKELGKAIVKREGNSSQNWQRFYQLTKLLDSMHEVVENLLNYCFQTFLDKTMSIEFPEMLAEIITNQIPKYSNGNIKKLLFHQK

[5] = target: Glucocorticoid receptor (Homo sapiens) (UniProt P04150); assay: GR-EFC Redistribution (AID 451; calls by dose curve; also: potency is read from the fitted curve at half-maximal effect); conditions: CHO-K1 GR-EFC translocation, beta-gal luminescence, 2 h
How it was run: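 Translocation of GR-ED fusion to nuclear EA restores b-gal, read by luminescence after 1 h room-temperature detection. Engineered CHO-K1 biosensor cells, 1,000/well, exposed 2 h at 37 C to titrations up to 46 uM final.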

[6] = target: 3',5'-cyclic-AMP phosphodiesterase 4B (Homo sapiens) (UniProt Q07343); assay: qHTS Assay for Inhibitors of PDE-IV (AID 607; active = well fitted activation curve with a large enough effect in the main read-out, with a control signal flat, not every such curve was filed as active)
Sequence of 3',5'-cyclic-AMP phosphodiesterase 4B (Homo sapiens) (Q07343 whole entry, looked up): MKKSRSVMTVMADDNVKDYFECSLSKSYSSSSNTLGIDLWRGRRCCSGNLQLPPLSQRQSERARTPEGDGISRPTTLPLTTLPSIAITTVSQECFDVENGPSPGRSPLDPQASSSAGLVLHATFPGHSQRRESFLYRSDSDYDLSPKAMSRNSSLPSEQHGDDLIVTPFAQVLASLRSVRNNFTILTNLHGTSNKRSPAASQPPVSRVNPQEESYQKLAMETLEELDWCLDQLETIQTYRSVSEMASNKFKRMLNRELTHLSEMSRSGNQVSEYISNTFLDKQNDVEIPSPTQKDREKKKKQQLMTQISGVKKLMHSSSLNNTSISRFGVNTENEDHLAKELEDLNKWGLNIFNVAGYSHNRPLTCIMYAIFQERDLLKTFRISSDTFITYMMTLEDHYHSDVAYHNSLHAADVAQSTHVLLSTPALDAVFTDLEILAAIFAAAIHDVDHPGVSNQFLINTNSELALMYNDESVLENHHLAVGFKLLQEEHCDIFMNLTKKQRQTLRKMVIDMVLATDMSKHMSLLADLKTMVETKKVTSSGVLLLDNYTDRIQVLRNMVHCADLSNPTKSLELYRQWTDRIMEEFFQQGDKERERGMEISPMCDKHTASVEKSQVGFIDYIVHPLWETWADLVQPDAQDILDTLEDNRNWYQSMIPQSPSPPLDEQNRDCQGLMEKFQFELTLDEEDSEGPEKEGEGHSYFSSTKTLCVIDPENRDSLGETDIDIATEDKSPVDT
How it was run: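 HEK293 ACTOne cells with CNG channel (1000/well), endogenous PDE4; membrane potential dye, compounds up to 22.9 uM final. Fluorescence Ex 535/Em 590; RO 20-1724 (100 uM final) as reference.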

[7] = target: Cytochrome P450 2C9 (Homo sapiens) (UniProt P11712); assay: qHTS Assay for Inhibitors and Substrates of Cytochrome P450 2C9 (AID 883; active = well fitted curve in the direction sought with a large enough effect; an effect the other way counts as inactive or inconclusive; also: nearly all actives have a fitted effect of over 60% in size; also: potency is read from the fitted curve at half-maximal effect)
Sequence of Cytochrome P450 2C9 (Homo sapiens) (P11712 whole entry, looked up): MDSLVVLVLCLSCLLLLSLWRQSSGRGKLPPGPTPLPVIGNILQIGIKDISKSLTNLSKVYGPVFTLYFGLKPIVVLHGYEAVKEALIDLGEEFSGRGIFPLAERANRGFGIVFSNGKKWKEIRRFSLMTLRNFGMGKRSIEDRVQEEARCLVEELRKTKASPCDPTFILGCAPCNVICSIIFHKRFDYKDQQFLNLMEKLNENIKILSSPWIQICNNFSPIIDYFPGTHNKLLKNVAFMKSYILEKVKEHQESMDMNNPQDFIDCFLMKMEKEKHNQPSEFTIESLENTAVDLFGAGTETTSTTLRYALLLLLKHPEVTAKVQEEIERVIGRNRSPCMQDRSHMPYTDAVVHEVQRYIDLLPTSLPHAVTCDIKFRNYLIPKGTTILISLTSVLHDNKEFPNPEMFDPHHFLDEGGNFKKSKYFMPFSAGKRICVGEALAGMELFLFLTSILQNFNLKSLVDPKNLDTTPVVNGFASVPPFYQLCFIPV
How it was run: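 Turnover of Luciferin-H (100uM, KM) by 10nM human CYP2C9 was measured over 60 min at 37C with NADPH regeneration; inhibitors and some substrates reduce luminescence. Data normalized to sulphaphenazole 57uM.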

[8] = Stat Signaling Pathway (AID 446); conditions: ME-180 SIE beta-lactamase reporter, IL-6 stimulated, 5 h; at 7.69 µM (top of the series) unless noted;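 also: ME-180 cervical cancer cells given 40 pM IL-6 alongside compound; SIE-controlled beta-lactamase reporter measured as 460/530 nm FRET emission ratio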
How it was run: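 ME-180 cells carrying a SIE-driven beta-lactamase reporter are stimulated with 40 pM IL-6 for 5 h at 37C in the presence of compound. The 460/530 nm FRET substrate ratio is read after 2.5 h at RT. Data are normalised to 300 pM IL-6 and to 125 nM JAK inhibitor controls.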

[9] = target: Mitogen-activated protein kinase 10 (Mus musculus) (UniProt Q61831); assay: JNK3 AlphaScreen Assay (AID 530);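 also: kinase came from lysate of stimulated human HepG2 cells; signal reports phosphorylation of biotinylated GST-cJun 1-79 at Ser73 with 10 µM ATP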
How it was run: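 Compound titrations were preincubated 15 minutes at room temperature with substrate, antibody and pre-activated JNK3-containing HepG2 lysate. Reactions were started with 10 uM ATP and stopped with EDTA-containing bead buffer for AlphaScreen detection.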

[10] = target: Guanine nucleotide-binding protein G(i) subunit alpha-1 (Homo sapiens) (UniProt P63096); assay: qHTS Assay for Inhibitors of RGS12 GoLoco Motif Activity (Green Fluorophore) (AID 879; active = well fitted curve in the direction sought with a large enough effect; an effect the other way counts as inactive or inconclusive;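 also: negative values mean loss of peptide binding seen as reduced polarization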)
Sequence of Guanine nucleotide-binding protein G(i) subunit alpha-1 (Homo sapiens) (P63096 whole entry, looked up): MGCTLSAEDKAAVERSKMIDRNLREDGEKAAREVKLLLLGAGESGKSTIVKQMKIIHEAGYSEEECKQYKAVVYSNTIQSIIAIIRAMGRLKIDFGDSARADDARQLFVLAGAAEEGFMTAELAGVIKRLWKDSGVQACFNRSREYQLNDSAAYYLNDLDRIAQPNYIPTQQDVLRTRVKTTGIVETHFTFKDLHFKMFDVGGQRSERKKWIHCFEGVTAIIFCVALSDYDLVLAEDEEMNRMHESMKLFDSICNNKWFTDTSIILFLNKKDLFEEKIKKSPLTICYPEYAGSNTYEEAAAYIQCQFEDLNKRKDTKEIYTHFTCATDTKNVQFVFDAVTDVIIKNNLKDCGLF
How it was run: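 Fluorescence polarization assay: 50 nM Gαi1 with 10 nM FITC-labeled RGS12 GoLoco peptide in 10 mM Tris pH 7.5, 150 mM NaCl, 0.1 mM GDP, 0.05% NP40, 10 min at room temperature with compound.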

[11] = target: Muscarinic acetylcholine receptor M1 (Rattus norvegicus) (UniProt P08482); assay: qHTS Assay for Antagonists of Acetylcholine Muscarinic M1 Receptor: Kinetic Measurement of Intracellular Calcium Response (AID 943; active = well fitted curve in the direction sought with a large enough effect; an effect the other way counts as inactive or inconclusive;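 also: Fluo-4 calcium signal as peak divided by basal fluorescence over 4 min; nearly all actives have a fitted effect of over 75% in size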)
Sequence of Muscarinic acetylcholine receptor M1 (Rattus norvegicus) (P08482 whole entry, looked up): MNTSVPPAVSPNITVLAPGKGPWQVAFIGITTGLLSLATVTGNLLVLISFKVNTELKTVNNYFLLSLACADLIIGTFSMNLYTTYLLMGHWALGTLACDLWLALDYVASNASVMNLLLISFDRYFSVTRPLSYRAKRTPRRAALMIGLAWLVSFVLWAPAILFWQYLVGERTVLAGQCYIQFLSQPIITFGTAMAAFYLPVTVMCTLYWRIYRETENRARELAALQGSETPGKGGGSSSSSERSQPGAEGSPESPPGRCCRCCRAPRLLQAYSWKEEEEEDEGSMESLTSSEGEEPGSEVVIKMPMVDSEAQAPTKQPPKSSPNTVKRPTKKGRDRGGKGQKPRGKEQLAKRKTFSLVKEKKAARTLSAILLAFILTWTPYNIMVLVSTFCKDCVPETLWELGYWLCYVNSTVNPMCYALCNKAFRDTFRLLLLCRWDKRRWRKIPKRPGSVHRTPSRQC
How it was run: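 Rat M1-CHO cells, 2000/well, overnight → Fluo-4 no-wash dye with probenecid, 1 h 37C → compound 10 min, room temp → basal read 6 s → carbachol EC80 (100 nM) → 4 min kinetic read; peak/basal.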

[12] = target: Muscarinic acetylcholine receptor M1 (Rattus norvegicus) (UniProt P08482); assay: qHTS Assay for Antagonists of Acetylcholine Muscarinic M1 Receptor: Measurement of IP-One Response (AID 944; active = well fitted curve in the direction sought with a large enough effect; an effect the other way counts as inactive or inconclusive; also: nearly all actives have a fitted effect of over 75% in size)
How it was run: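 M1-CHO (rat), 2000 cells/well, overnight recovery; cpd 10 min; carbachol EC80 (200 nM), 30 min, HEPES buffer + 50 mM LiCl pH 7.4; IP-One HTRF, Ex 337, Em 620/665 nm.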

[13] = target: Pyruvate kinase (Leishmania mexicana) (UniProt Q27686); assay: qHTS Validation Assay for Inhibitors of Leishmania Mexicana Pyruvate Kinase (AID 945; active = well fitted curve in the direction sought with a large enough effect; an effect the other way counts as inactive or inconclusive)
Sequence of Pyruvate kinase (Leishmania mexicana) (Q27686 2-499 E452W): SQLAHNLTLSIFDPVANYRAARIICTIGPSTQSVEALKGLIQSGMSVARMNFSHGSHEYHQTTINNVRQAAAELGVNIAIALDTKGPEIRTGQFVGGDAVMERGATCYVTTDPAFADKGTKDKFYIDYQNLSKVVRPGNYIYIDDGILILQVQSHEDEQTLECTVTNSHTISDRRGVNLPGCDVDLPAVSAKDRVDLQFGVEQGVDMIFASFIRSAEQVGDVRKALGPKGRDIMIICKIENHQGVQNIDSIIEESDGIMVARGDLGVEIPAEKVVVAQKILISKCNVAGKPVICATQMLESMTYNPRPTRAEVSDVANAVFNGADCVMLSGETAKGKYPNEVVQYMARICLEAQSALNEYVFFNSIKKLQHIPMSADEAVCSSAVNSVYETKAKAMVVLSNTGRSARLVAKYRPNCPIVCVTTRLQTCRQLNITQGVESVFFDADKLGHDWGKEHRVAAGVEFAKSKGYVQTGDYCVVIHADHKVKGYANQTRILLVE
How it was run: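 The enzyme is a highly purified E451W mutant of LmPYK used at 0.2 nM. It converts 0.5 mM PEP and 0.1 mM ADP over 1 h at room temperature; product ATP is quantified by luciferase luminescence relative to DMSO controls.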

[14] = target: Pyruvate kinase PKM (Homo sapiens) (UniProt P14618); assay: qHTS Assay for Activators of Human Muscle Pyruvate Kinase (AID 954; active = well fitted curve in the direction sought with a large enough effect, not every such curve was filed as active)
Sequence of Pyruvate kinase PKM (Homo sapiens) (P14618 whole entry, looked up): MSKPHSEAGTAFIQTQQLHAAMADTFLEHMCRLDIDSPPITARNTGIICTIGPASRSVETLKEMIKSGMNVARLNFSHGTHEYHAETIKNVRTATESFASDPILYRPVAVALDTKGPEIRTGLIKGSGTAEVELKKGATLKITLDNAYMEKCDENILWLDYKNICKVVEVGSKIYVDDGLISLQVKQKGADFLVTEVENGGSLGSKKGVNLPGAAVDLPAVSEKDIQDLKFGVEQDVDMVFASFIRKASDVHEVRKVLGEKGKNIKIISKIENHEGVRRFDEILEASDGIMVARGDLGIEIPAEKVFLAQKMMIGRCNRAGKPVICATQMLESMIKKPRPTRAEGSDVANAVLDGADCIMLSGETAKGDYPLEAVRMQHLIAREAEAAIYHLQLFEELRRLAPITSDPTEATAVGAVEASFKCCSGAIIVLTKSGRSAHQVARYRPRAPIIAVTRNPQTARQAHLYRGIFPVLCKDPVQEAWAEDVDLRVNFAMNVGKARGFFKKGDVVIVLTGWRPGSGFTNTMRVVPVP
How it was run: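 Purified human PKM2 (0.1 nM) with 0.5 mM PEP (Km) and 0.1 mM ADP in 50 mM imidazole pH 7.2, KCl, MgCl2, 1 h at room temperature; ATP formed read by coupled luciferase luminescence. Normalized to no-enzyme/110 uM thiadiazolimine inhibition; 0.3 nM enzyme column for activation.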

[15] = target: Alpha-galactosidase A (Homo sapiens) (UniProt P06280); assay: Counterscreen for Glucocerebrosidase Inhibitors: qHTS Assay for Human alpha-Galactosidase at pH 4.5 (AID 992; active = well fitted curve in the direction sought with a large enough effect; an effect the other way counts as inactive or inconclusive)
Sequence of Alpha-galactosidase A (Homo sapiens) (P06280 whole entry, looked up): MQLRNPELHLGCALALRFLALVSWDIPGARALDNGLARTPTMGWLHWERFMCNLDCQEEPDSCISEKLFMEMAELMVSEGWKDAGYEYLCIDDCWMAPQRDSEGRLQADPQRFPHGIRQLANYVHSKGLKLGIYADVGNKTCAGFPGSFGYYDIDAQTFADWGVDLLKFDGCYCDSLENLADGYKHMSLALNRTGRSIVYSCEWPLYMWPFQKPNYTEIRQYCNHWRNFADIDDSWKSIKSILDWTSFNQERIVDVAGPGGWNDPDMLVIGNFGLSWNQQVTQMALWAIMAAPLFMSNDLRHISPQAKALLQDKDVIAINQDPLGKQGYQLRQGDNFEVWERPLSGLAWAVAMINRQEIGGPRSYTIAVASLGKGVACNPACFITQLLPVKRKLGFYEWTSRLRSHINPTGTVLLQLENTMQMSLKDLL
How it was run: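 Human enzyme (2 nM) with 80 uM 4-methylumbelliferyl alpha-D-galactopyranoside in 50 mM citric acid, 0.005% Tween-20, pH 4.5, 20 min at room temperature. Compounds 0.7 nM–77 uM; fluorescence Ex 365/Em 440 after pH 10 stop; AC50 from Hill fits.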

[16] = target: alpha-glucosidase (Oryza sativa, rice) (UniProt Q653V4); assay: Counterscreen for Glucocerebrosidase Inhibitors: qHTS Assay for Rice alpha-Glucosidase at pH 5.0 (AID 997; active = well fitted curve in the direction sought with a large enough effect; an effect the other way counts as inactive or inconclusive)
How it was run: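 Rice alpha-glucosidase (4 nM final) with 400 uM 4-methylumbelliferyl-alpha-D-glucopyranoside in citrate buffer pH 5.0, 20 min at room temperature, stopped at pH 10; fluorescence 365/440 nm, compounds 0.7 nM–77 uM, AC50 from Hill fits.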

[17] = qHTS Assay for Identification of Small Molecule Agonists for Thrombopoietin (TPO) Signaling Pathway (AID 917; active = well fitted curve in the direction sought with a large enough effect; an effect the other way counts as inactive or inconclusive)
How it was run: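 IL-3-dependent murine pro-B Ba/F3 cells, stably transfected with human TPO receptor and GpIIb-promoter luciferase, are incubated 24 hrs at 37 C with test compound and 26 pM TPO; luciferase signal is read after 10 min at room temperature.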

[18] = target: Cytochrome P450 3A4 (Homo sapiens) (UniProt P08684); assay: qHTS Assay for Activators of Cytochrome P450 3A4 (AID 885; active = well fitted curve in the direction sought with a large enough effect; an effect the other way counts as inactive or inconclusive; also: nearly all actives have a fitted effect of over 65% in size)
How it was run: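 Human CYP3A4 (20 nM) with Luciferin-PPXE at 25 uM (its KM) in 200 mM KPO4; 10 min compound preincubation, then NADPH regeneration and 60 min reaction at RT. Luciferin read by luminescence; normalized to 57 uM ketoconazole full inhibition.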

| Compound | activity change, negative = inhibition [1] | Potency [2] | activity change, negative = inhibition [3] | Potency [4] [µM] | Potency [5] [µM] | Potency [6] | Potency [7] | activity, negative = inhibition [8] | Potency [9] | outcome [10] | Potency [11] | Potency [12] | outcome [13] | outcome [14] | outcome [15] | Potency [16] | outcome [17] | Potency [18] |
| --- | --- | --- | --- | --- | --- | --- | --- | --- | --- | --- | --- | --- | --- | --- | --- | --- | --- | --- |
| O=c1c(-c2cccs2)nc2cnc(Oc3ccccc3)nc2n1C1CC1 | -6.67% | 2.51 µM (active) | 22.4% | > 9.22 | > 46 | inactive | 3.16 µM (active) |  |  |  |  |  |  |  |  |  |  |  |
| O=C(Nc1ccccc1)N1CCC2(CC1)CCN(C(=O)c1ccco1)CC2 | -11.7% | 10 µM (active) | -5.38% |  | > 46 | inactive |  | 15.9% | inactive |  |  |  |  |  |  |  |  |  |
| COc1c2c(nc3ccccc13)O[C@@H]([C@@](C)(O)CO)C2 | -14.5% [at 38 µM] | 15.8 µM (active) | -2.6% [at 38 µM] | > 46 | > 46 | inactive |  |  | inactive | inactive | inactive | inactive | inactive | inactive | inactive | inactive |  |  |
| C=C(C)[C@@H]1CC=C(C(=O)O)CC1 | 3.75% [at 38 µM] | inactive | -3.51% [at 38 µM] | > 46 | > 46 | inactive |  |  | inactive | inactive |  | inactive | inactive | inactive | inactive | inactive | inactive |  |
| COc1cc2nc(N3CCN(C(=O)OCc4ccccc4)[C@H](C(=O)NC(C)(C)C)C3)nc(N)c2cc1OC | -7.79% [at 38 µM] | inactive | 3.46% [at 38 µM] | > 46 | > 46 | inactive |  |  | inactive | inactive |  | inactive | inactive | inactive | inactive | inactive |  | inactive |
| CCN(CC)[C@@H](C)C(=O)N1c2ccccc2Sc2ccccc21 | 14.4% [at 38 µM] | inactive | -74.6% [at 38 µM] (active) | > 46 | > 46 | inactive | inactive |  | inactive |  |  |  |  |  |  |  |  |  |
| C[C@H]1C[C@@H]2[C@H]3CCC4=CC(=O)C=C[C@@]4(C)[C@@]3(Cl)[C@@H](O)C[C@]2(C)[C@]1(OC(=O)c1ccco1)C(=O)CCl | -22% [at 17.2 µM] | 5.01 µM (active) | -27.1% [at 17.2 µM] |  |  | inactive |  | -1.49% [at 17.2 µM] | inactive |  |  |  |  |  |  |  |  |  |
| CCNc1ncc2nc(-c3ccccc3)c(=O)n(C3CC3)c2n1 | -3.39% | 2.51 µM (active) | 23.2% | > 9.22 | > 46 |  |  |  | inactive |  |  |  |  |  |  |  |  |  |
